Results taken from the supplement of paper PMC10849652.
Of roughly 8,800 targets only a part is listed; those with a hit were picked by preference. About 0.5% of all pairs of compound and target were hits.

Assays:
Assay in all cases: log2 fold change, soluble protein after heating vs DMSO (PISA); higher = thermal stabilisation; K562 lysate, 10 uM; active = over 0.2 and 3.5 SD of the protein, either way, in both replicates (recomputed)
lapatinib = compound: CS(=O)(=O)CCNCc1ccc(-c2ccc3ncnc(Nc4ccc(OCc5cccc(F)c5)c(Cl)c4)c3c2)o1 [lapatinib]
Method in brief: (§1)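 Pellets of K562 cells were dounce-homogenised in PBS pH 7.4 with 1 mM MgCl2, and the crude extract was held at 1 mg/mL protein for a 30 min treatment with 10 μM compound. Aliquots were heated for 3 min over 48°C-58°C and pooled before NP-40 was added to 0.5% at 4°C. The supernatant from 21,000xg for 90 min was quantified by TMTpro 16plex LC-MS/MS with channel sums equalised. Values are reported from duplicates as log-two fold change in thermal stability relative to solvent controls.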

pictilisib = compound: CS(=O)(=O)N1CCN(Cc2cc3nc(-c4cccc5[nH]ncc45)nc(N4CCOCC4)c3s2)CC1 [pictilisib]
Method in brief: as §1

crizotinib = compound: C[C@@H](Oc1cc(-c2cnn(C3CCNCC3)c2)cnc1N)c1c(Cl)ccc(F)c1Cl [crizotinib]
Method in brief: as §1

[1] = compound: C[C@H](C1=CC=C(C=C1)C(=O)NC2=C3C=CNC3=NC=C2)N
Method in brief: as §1

duvelisib = compound: C[C@H](Nc1ncnc2nc[nH]c12)c1cc2cccc(Cl)c2c(=O)n1-c1ccccc1 [duvelisib]
Method in brief: as §1

gandotinib = compound: Cc1cc(Nc2cc(CN3CCOCC3)c3nc(C)c(Cc4ccc(Cl)cc4F)n3n2)n[nH]1 [gandotinib]
Method in brief: as §1

tozasertib = compound: Cc1cc(Nc2cc(N3CCN(C)CC3)nc(Sc3ccc(NC(=O)C4CC4)cc3)n2)n[nH]1 [tozasertib]
Method in brief: as §1

doramapimod = compound: Cc1ccc(-n2nc(C(C)(C)C)cc2NC(=O)Nc2ccc(OCCN3CCOCC3)c3ccccc23)cc1 [doramapimod]
Method in brief: as §1

bafetinib = compound: Cc1ccc(NC(=O)c2ccc(CN3CC[C@H](N(C)C)C3)c(C(F)(F)F)c2)cc1Nc1nccc(-c2cncnc2)n1 [bafetinib]
Method in brief: as §1

[2] = compound: Cc1cccc(CC(=O)N2CCc3c2ccc(-c2cn(C)c4ncnc(N)c24)c3F)n1
Method in brief: as §1

Measured: log2 fold change

HMGB2 (UniProt P26583)
inactive: lapatinib 0.006 | pictilisib 0.021 | crizotinib 0.052 | duvelisib -0.01 | gandotinib -0.16 | tozasertib -0.022 | doramapimod -0.088 | bafetinib 0.14
active: [1] 0.266 | [2] -0.244

HNRNPH2 (UniProt P55795)
Sequence of UniProt P55795 (P55795 whole entry, looked up): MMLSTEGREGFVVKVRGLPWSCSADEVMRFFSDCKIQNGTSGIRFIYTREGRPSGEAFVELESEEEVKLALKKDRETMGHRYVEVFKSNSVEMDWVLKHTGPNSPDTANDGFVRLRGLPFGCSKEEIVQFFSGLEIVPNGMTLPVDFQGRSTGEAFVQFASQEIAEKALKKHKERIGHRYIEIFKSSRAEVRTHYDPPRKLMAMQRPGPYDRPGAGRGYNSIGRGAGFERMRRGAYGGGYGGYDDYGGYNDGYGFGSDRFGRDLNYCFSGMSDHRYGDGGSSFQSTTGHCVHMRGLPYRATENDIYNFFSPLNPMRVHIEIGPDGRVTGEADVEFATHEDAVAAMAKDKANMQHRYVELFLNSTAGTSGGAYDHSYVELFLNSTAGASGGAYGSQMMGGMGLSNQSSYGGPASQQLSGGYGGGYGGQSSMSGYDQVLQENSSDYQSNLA
inactive: lapatinib 0.025 | pictilisib -0.004 | crizotinib -0.097 | [1] -0.048 | duvelisib -0.024 | gandotinib 0.068 | tozasertib -0.032 | doramapimod 0.062 | bafetinib 0.018 | [2] 0.008

HLTF (UniProt Q14527)
Sequence of UniProt Q14527 (Q14527 whole entry, looked up): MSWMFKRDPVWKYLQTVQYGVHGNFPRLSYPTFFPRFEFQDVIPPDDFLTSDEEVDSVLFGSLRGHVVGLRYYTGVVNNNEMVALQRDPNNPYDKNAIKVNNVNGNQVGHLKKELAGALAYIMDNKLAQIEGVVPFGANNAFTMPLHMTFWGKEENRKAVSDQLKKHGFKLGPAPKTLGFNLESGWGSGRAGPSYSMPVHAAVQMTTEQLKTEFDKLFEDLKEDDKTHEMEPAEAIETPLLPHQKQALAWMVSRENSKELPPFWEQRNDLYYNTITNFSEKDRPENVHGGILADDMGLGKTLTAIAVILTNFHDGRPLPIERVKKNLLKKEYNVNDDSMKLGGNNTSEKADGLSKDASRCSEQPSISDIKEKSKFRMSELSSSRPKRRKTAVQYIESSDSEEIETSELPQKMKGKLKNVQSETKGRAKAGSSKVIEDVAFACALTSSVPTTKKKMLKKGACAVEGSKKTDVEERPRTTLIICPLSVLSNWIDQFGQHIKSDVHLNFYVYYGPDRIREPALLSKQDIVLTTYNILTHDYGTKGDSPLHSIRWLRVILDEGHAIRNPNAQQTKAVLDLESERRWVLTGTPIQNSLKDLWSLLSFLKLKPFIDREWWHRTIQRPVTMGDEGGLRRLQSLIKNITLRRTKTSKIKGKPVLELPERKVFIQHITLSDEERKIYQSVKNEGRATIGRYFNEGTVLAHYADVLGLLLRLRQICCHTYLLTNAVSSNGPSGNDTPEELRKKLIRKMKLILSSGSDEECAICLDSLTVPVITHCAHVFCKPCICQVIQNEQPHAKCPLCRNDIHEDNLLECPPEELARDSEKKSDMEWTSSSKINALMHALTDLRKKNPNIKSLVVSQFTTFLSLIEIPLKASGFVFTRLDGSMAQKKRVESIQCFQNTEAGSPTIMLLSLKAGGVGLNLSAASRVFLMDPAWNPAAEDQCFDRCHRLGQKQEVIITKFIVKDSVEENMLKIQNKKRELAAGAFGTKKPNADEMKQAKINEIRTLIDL
inactive: lapatinib 0.045 | pictilisib 0.061 | crizotinib -0.019 | [1] -0.063 | duvelisib -0.05 | gandotinib -0.021 | tozasertib 0.004 | doramapimod -0.007 | bafetinib -0.087 | [2] 0.035

IMPACT (UniProt Q9P2X3)
Sequence of UniProt Q9P2X3 (Q9P2X3 whole entry, looked up): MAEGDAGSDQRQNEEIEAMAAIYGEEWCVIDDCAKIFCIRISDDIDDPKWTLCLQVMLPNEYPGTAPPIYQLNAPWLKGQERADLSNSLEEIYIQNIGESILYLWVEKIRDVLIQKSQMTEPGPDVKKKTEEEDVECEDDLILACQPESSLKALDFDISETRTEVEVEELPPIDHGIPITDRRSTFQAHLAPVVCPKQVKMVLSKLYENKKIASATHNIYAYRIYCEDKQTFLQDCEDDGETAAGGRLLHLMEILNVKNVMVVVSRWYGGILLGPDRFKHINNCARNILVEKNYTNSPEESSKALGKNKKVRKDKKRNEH
inactive: lapatinib 0.012 | pictilisib 0.044 | crizotinib 0.083 | [1] 0.077 | duvelisib -0.015 | gandotinib 0.065 | tozasertib 0.026 | doramapimod -0.044 | bafetinib -0.098 | [2] -0.096

IARS (UniProt P41252)
inactive: lapatinib -0.032 | pictilisib -0.006 | crizotinib -0.045 | [1] 0.059 | duvelisib -0.001 | gandotinib -0.13 | tozasertib 0.013 | doramapimod 0.016 | bafetinib -0.015 | [2] -0.041

KCTD20 (UniProt Q7Z5Y7)
inactive: lapatinib -0.064 | pictilisib 0.039 | crizotinib -0.077 | [1] 0.006 | duvelisib -0.082 | gandotinib 0.006 | tozasertib -0.119 | doramapimod -0.01 | bafetinib 0.007 | [2] -0.005

GTF3C3 (UniProt Q9Y5Q9)
inactive: lapatinib -0.043 | pictilisib -0.051 | crizotinib -0.093 | [1] -0.108 | duvelisib 0.017 | gandotinib -0.037 | tozasertib 0.009 | doramapimod 0.012 | bafetinib -0.045 | [2] 0.084

KDM5B isoform 2 (UniProt Q9UGL1)
inactive: lapatinib -0.006 | pictilisib -0.041 | crizotinib -0.02 | [1] -0.003 | duvelisib 0 | gandotinib 0.257 | tozasertib 0.13 | doramapimod -0.033 | bafetinib -0.013 | [2] 0.29

IRF2BP1 (UniProt Q8IU81)
inactive: lapatinib -0.01 | pictilisib 0.008 | crizotinib -0.052 | [1] -0.004 | duvelisib -0.086 | gandotinib 0.004 | tozasertib 0 | doramapimod 0.105 | bafetinib -0.1 | [2] 0.043

KBTBD4 isoform 2 (UniProt Q9NVX7)
Sequence of UniProt Q9NVX7 (Q9NVX7 whole entry, looked up): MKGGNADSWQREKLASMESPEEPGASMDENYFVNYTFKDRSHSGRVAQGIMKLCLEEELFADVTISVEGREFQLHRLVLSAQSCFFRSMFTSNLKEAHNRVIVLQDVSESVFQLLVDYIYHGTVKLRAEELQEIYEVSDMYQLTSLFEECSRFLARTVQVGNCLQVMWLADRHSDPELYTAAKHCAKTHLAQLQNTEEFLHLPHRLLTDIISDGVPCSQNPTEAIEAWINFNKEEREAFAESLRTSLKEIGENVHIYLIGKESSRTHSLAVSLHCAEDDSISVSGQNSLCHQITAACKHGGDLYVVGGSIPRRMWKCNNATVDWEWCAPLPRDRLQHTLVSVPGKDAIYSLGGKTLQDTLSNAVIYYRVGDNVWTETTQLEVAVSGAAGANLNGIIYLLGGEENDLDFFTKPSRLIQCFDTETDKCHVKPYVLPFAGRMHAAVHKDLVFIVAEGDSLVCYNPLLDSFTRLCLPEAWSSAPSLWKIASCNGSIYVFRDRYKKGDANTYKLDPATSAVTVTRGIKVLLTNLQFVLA
inactive: lapatinib 0.03 | pictilisib -0.015 | crizotinib -0.038 | [1] -0.075 | duvelisib 0.056 | gandotinib 0.109 | tozasertib -0.068 | doramapimod -0.023 | bafetinib -0.013 | [2] 0.047

HAUS6 (UniProt Q7Z4H7)
inactive: lapatinib 0.001 | pictilisib -0.028 | crizotinib -0.029 | [1] -0.054 | duvelisib 0.006 | gandotinib -0.041 | tozasertib 0.046 | doramapimod -0.009 | bafetinib 0.051 | [2] 0.104

GNL3 (UniProt Q9BVP2)
inactive: lapatinib -0.058 | pictilisib -0.018 | crizotinib -0.134 | [1] 0.097 | duvelisib 0.004 | gandotinib -0.115 | tozasertib -0.013 | doramapimod 0.039 | bafetinib -0.128 | [2] -0.031

HDAC10 (UniProt Q969S8)
inactive: lapatinib -0.101 | pictilisib -0.019 | crizotinib -0.015 | [1] -0.042 | duvelisib -0.014 | gandotinib 0.029 | tozasertib 0.068 | doramapimod -0.046 | bafetinib 0.035 | [2] 0.061

GSTZ1 (UniProt G3V4T6)
inactive: lapatinib 0 | pictilisib 0.04 | crizotinib -0.015 | [1] -0.067 | duvelisib 0.028 | gandotinib 0.061 | tozasertib 0.004 | doramapimod -0.035 | bafetinib -0.071 | [2] 0.146

HK2 (UniProt P52789)
inactive: lapatinib -0.003 | pictilisib -0.017 | crizotinib -0.069 | [1] 0.043 | duvelisib 0.007 | gandotinib -0.056 | tozasertib 0.007 | doramapimod 0.05 | bafetinib -0.076 | [2] 0.004

GUSB (UniProt P08236)
Sequence of UniProt P08236 (P08236 whole entry, looked up): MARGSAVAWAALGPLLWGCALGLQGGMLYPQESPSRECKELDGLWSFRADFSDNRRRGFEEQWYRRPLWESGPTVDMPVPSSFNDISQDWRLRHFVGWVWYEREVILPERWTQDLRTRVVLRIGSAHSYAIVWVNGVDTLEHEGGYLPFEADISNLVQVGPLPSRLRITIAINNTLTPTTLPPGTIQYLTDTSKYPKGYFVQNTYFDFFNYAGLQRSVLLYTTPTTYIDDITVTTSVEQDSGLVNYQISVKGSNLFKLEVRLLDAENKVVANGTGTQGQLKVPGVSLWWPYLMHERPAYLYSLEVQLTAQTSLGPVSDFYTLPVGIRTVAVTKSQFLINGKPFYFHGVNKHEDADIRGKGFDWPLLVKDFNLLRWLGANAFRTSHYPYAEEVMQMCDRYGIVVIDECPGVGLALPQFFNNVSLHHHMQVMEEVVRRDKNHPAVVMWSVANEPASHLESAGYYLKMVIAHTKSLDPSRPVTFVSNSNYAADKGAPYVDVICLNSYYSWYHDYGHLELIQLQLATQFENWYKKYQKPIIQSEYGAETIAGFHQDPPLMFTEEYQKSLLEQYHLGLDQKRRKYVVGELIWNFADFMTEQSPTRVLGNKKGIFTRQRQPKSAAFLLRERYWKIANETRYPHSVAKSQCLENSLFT
inactive: lapatinib -0.097 | pictilisib -0.012 | crizotinib -0.044 | duvelisib 0.017 | gandotinib 0.228 | tozasertib 0.02 | doramapimod 0.037 | bafetinib -0.057 | [2] 0.27
active: [1] -0.547

HADH isoform 2 (UniProt Q16836)
inactive: lapatinib -0.011 | pictilisib 0.04 | crizotinib 0.031 | [1] 0.057 | duvelisib -0.044 | gandotinib -0.05 | tozasertib 0.053 | doramapimod -0.055 | bafetinib 0.045 | [2] -0.055

GYPA (UniProt P02724)
Sequence of UniProt P02724 (P02724 whole entry, looked up): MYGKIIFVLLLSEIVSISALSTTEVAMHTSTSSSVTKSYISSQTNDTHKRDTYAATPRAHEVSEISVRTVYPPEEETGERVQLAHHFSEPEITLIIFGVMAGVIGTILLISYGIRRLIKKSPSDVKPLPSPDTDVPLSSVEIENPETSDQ
active: [1] 0.528
inactive: lapatinib 0.074 | pictilisib -0.01 | crizotinib 0.017 | duvelisib 0.013 | gandotinib -0.197 | tozasertib -0.02 | doramapimod -0.033 | bafetinib 0.229 | [2] -0.234

HAUS8 (UniProt Q9BT25)
inactive: lapatinib -0.022 | pictilisib -0.02 | crizotinib -0.055 | [1] 0.057 | duvelisib -0.075 | gandotinib 0.045 | tozasertib 0.027 | doramapimod -0.007 | bafetinib -0.037 | [2] 0.027

HELQ (UniProt Q8TDG4)
inactive: lapatinib 0.002 | pictilisib -0.009 | crizotinib -0.011 | [1] -0.014 | duvelisib 0.025 | gandotinib 0.012 | tozasertib -0.01 | doramapimod 0.042 | bafetinib -0.109 | [2] -0.033

HNRNPUL1 (UniProt Q9BUJ2)
inactive: lapatinib -0.008 | pictilisib -0.05 | crizotinib 0.043 | [1] 0.005 | duvelisib 0.01 | gandotinib -0.013 | tozasertib 0.012 | doramapimod -0.107 | bafetinib 0.051 | [2] -0.023

INTS3 (UniProt Q68E01)
Sequence of UniProt Q68E01 (Q68E01 whole entry, looked up): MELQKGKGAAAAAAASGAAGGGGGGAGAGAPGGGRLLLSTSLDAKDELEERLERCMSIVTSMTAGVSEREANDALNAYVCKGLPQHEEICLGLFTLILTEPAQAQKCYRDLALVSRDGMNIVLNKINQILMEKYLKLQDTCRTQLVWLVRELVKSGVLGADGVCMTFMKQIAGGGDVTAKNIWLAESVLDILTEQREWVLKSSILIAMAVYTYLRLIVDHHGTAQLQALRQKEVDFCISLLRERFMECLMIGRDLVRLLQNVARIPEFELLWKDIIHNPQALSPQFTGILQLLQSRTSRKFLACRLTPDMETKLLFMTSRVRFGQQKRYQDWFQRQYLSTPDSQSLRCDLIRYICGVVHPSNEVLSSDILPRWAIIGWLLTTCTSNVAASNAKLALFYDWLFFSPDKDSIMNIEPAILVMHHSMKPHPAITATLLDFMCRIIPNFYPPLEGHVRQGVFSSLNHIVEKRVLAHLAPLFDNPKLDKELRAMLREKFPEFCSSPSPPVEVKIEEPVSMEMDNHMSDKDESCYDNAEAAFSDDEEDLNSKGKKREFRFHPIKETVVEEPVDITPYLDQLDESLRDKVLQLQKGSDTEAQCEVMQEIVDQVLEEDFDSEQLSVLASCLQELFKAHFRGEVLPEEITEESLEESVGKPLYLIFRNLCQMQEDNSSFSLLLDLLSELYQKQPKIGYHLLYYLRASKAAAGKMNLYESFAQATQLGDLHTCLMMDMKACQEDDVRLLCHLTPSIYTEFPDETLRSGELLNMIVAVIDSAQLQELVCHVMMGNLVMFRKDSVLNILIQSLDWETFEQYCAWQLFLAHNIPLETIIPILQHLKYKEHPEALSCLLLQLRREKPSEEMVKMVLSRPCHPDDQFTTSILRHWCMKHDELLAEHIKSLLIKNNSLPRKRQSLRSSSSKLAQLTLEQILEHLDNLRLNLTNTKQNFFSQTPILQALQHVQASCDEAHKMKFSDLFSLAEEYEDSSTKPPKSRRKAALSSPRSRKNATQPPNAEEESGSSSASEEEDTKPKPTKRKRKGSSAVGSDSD
inactive: lapatinib -0.05 | pictilisib -0.005 | crizotinib -0.016 | [1] 0.02 | duvelisib -0.005 | gandotinib -0.104 | tozasertib 0.018 | doramapimod 0.106 | bafetinib -0.07 | [2] -0.052

GIT1 (UniProt Q9Y2X7)
inactive: lapatinib 0.029 | pictilisib -0.007 | crizotinib -0.015 | [1] 0.009 | duvelisib -0.08 | gandotinib -0.076 | tozasertib -0.002 | doramapimod -0.004 | bafetinib -0.047 | [2] -0.007

IMPDH2 (UniProt H0Y4R1)
inactive: lapatinib 0.074 | pictilisib -0.133 | crizotinib 0.19 | [1] -0.056 | duvelisib 0.011 | gandotinib 0.16 | tozasertib -0.028 | doramapimod 0.028 | bafetinib 0.022 | [2] 0.065

GTF2I (UniProt P78347)
inactive: lapatinib -0.005 | pictilisib -0.011 | crizotinib -0.039 | [1] -0.01 | duvelisib 0.016 | gandotinib -0.086 | tozasertib -0.004 | doramapimod 0.018 | bafetinib -0.066 | [2] 0.027

GRK6 isoform 2 (UniProt P43250)
inactive: lapatinib -0.122 | pictilisib -0.088 | crizotinib 0.084 | [1] -0.066 | duvelisib -0.04 | gandotinib 0.058 | tozasertib -0.063 | doramapimod 0.046 | bafetinib 0.065 | [2] 0.028

INTS10 (UniProt Q9NVR2)
Sequence of UniProt Q9NVR2 (Q9NVR2 whole entry, looked up): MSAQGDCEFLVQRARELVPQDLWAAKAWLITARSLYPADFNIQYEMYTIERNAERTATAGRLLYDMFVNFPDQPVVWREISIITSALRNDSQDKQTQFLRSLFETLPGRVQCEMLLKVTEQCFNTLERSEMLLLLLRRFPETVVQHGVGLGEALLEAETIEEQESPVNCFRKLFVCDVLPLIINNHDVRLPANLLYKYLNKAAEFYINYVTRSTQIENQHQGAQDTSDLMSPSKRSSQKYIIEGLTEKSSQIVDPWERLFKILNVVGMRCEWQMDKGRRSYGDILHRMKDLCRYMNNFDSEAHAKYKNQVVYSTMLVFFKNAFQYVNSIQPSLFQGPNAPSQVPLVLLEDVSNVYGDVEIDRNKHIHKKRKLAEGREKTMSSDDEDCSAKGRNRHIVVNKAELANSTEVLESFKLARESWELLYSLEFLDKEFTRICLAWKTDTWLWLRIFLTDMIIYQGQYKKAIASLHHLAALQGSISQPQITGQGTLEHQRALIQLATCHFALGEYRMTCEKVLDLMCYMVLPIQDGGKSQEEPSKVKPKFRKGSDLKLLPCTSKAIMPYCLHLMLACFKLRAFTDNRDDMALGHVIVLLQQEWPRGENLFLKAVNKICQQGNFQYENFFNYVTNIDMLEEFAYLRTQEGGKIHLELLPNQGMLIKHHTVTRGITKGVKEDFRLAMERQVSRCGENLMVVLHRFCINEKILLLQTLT
inactive: lapatinib 0.097 | pictilisib -0.093 | crizotinib -0.04 | [1] 0.027 | duvelisib -0.09 | gandotinib -0.168 | tozasertib 0.011 | doramapimod 0.026 | bafetinib -0.052 | [2] 0

GMIP (UniProt Q9P107)
inactive: lapatinib -0.046 | pictilisib -0.015 | crizotinib -0.006 | [1] 0.029 | duvelisib -0.005 | gandotinib -0.024 | tozasertib -0.014 | doramapimod -0.049 | bafetinib -0.068 | [2] 0.041

HADHB (UniProt P55084)
inactive: lapatinib 0.1 | pictilisib 0.067 | crizotinib 0.073 | [1] -0.041 | duvelisib 0.037 | gandotinib 0.138 | tozasertib 0.016 | doramapimod 0.218 | bafetinib 0.014 | [2] -0.093
